# In the supplement of paper PMC10681739:
# Legend:
# [1] = target: RUNX1 (UniProt Q01196); experiment: RUNX1 binding intensity (PBM fluorescence), RUNX1 alone (arbitrary fluorescence units); higher = stronger binding; conditions: RUNX1 concentration 2 nM; ETS1 concentration 0 nM
# Protocol: (§1)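 Cooperative gcPBM on 36-bp genomic probes with neighbouring ETS1 and RUNX1 sites. Recombinant human RUNX1 (2 nM) was incubated alone or with ETS1 (25 nM) and detected with anti-RUNX1 antibody plus Alexa488 secondary. Values are medians over 4 replicate spots; the RUNX1+ETS1 data were normalised to the RUNX1-only data. The probes sit in constant array flanks that are not printed.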
# [2] = target: RUNX1 (UniProt Q01196); experiment: RUNX1 binding intensity (PBM fluorescence) in presence of ETS1, normalised to RUNX1-only experiment (arbitrary fluorescence units); higher = stronger binding; conditions: RUNX1 concentration 2 nM; ETS1 concentration 25 nM
# Protocol: as §1
# [3] = target: T1, ETS1 (UniProt P14921); experiment: ETS1 binding intensity (PBM fluorescence) in presence of RUNX1, normalised to ETS1-only experiment (arbitrary fluorescence units); higher = stronger binding; conditions: ETS1 concentration 1 nM; RUNX1 concentration 25 nM
# T1 sequence: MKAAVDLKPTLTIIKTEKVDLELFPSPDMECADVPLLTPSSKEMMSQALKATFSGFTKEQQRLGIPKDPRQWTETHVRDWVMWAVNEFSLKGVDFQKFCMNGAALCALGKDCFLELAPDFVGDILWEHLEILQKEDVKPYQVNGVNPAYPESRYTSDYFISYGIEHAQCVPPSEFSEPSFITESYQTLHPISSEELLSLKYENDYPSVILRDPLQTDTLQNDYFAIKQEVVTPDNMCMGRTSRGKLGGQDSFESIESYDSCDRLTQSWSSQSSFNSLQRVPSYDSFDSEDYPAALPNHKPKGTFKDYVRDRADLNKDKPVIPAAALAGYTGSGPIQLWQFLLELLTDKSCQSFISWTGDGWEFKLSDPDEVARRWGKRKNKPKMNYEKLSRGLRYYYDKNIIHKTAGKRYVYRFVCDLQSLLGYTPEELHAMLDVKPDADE
# 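Wherever RUNX1 binding intensity (PBM fluorescence) in presence of ETS1, normalised to RUNX1-only experiment is given: Full-length recombinant human ETS1 or RUNX1 bound to double-stranded 36-bp genomic probes on microarrays, detected by protein-specific primary antibody and Alexa488 secondary, spot fluorescence as median of four replicate spots.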
# 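Wherever RUNX1 binding intensity (PBM fluorescence), RUNX1 alone is given: Full-length recombinant human RUNX1 bound to double-stranded 36-bp genomic probes on a high-density microarray, scored as Alexa488 fluorescence per spot via anti-RUNX1 antibody, median of four replicate spots.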
# Sequence of RUNX1 (Q01196 whole entry): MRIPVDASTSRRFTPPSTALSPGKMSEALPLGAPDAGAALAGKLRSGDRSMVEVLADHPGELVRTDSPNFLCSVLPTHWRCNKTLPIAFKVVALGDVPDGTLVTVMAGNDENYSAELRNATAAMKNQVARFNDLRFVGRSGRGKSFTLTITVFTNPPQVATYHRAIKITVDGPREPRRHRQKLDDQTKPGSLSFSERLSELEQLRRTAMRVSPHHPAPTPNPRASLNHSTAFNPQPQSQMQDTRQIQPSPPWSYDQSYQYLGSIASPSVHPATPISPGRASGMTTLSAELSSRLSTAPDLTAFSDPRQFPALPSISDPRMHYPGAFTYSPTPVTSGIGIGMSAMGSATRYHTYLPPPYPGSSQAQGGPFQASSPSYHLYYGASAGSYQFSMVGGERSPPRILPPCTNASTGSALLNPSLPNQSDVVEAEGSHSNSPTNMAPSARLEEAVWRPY
Sequence,RUNX1 binding intensity [1],RUNX1 binding intensity [2],ETS1 binding intensity [3]
GCTAGACAGGAAACAGTGAGCTTCTGTGGGCAGGAG,758,1060,
CACTCCCCGAATCCGGTCTGCGGCGCGCTCGGGGCC,774,1250,
ATTTTAGCATTTTCCTGCTCGGAGACCACATGTTTG,1170,1220,
AGAGCCACATCCCGCGCAGAGGACCGCGGCGACCGG,764,927,
CTTAGGACTTCCCGTAGATGGTGGTCTGTGCTAAGG,706,1050,
TTGCTCGGCTTCCTGGAGCTGTGGTCCGTGTGGGCT,708,1020,
GACAGAGGAAACTAGGTGTGACAACCACAAACAGCT,882,785,
GACAGACCTTAGGAAGTCGCGGTTTCATCAGGGCTT,916,1220,
GCTGTCCGTTTCCGAGATGTTAATGCGGGGTCTTGC,866,1070,
GCTTAAGGAAGGGACAACTAGAGTGGGTTACTCTGC,863,717,
GGCAGCCGATGCATCCTGCGGTGTGTGGCCCTCAGA,787,1040,
CAGAGGAAGCCCACCCCATAAAAGAACCACAGATAA,1010,864,
CCAGCGGAAAGCCGGTCAGGGGGAACCGCGGCGGGG,893,758,
TTACTTCCTGAGGGTGCACAGGCTGTGGTCGTCTAT,760,2070,
GATGACTTCCTCAGTTCAGGGCTATGTGCGGGGGAG,833,1060,
CAGTGTTCCGCGTCCGGGGGTTTGTGGGAGTTGCCT,989,1120,
AGTTTTCCGTCGGGCTCCCAGTGACGCCGCAGAGGT,764,1180,
TACACTCCCACATCCGCTGCGGCGCAACTCACAACA,1020,6980,
AGAGGCAGTTCCGGGGTGGGAACCGCGCGGAGCTTT,687,1220,
ATAGACCCAGCCCGTCCGGTAACCGCGCTCCTCGAT,836,913,
AGTTTCCTGAACTCAGAGCACAGTTGTGGTGCAGAA,743,1270,
ACAGACAGCATCCTGAGCTCGTGGTTAGAACACCCT,841,985,
GGGCAGGCCGGATGTGGGAGACCACAAAGCCCAAGG,820,9010,
CTTCTTCCTGCTGAGACTGATACAGCCCGCAAAGCT,994,1800,
TGCACGGTAAGCAGGAAGCTGCGGCCGAGCTGAGTC,687,1030,

Sequence,RUNX1 binding intensity [1],RUNX1 binding intensity [2],ETS1 binding intensity [3]
CCTCCGGAACGGCGCGGGGGATTGTGGGGTGTAGGG,910,761,
ACGAGAGTCTAGAGGAAACCAACCCGCAACTCACTG,892,868,
CTGGGCGTGGGCTTCCTGCGGCTGAGTGGCAGCTTC,740,997,
TTAGAGCTGACATCCTTGCGGTCCACAGCCTCCAAA,961,1090,
GCACGGCGGAATTTCAAATGGGGTTTTGTGGTTTCT,1220,1280,
GGCGGGGCATCCGGCAGCACCGCCTGCGGGCGCCCG,667,1070,
ACCAGAACTAAAGCGGATAGCGGTTAGAAACGCCCA,872,952,
ATGTACATAGATACAGGATGTGGGTTTGTTACAAAG,746,3400,
GGGGGAGCAAGCGCCTTCCGCGGTCGCTGGGGGGAG,939,812,
TTATGCCTCAGGATGAACGAACCTCAAACACCCAGG,904,858,
CCATTTCCCCCATCACTTTGAATTGTGGTTCTTCTC,1590,2920,
CCCGGCCCAGGAAACTTCAGACTTCACCGCAGCTTC,1060,1030,
GACCCGGCCCGCCCCTTCCGGCCGCAGCGCGGGGCA,952,1490,817
GTGAGTCACTTCCTGACCATGTGGGTTTTTGGTACG,823,2090,937
TTCAACAAGGTTTTCCTGTGGTTACCCCATGCTTTG,1040,1680,451
ACAGGAAATGTTAGAGGTTGAGTTAGCGGTTATGAG,833,914,3640
GTAGCTCCTCCCACTTCCCGTGGTTTTCGGTTGAAC,1240,2760,916
CCCATCCATCCGCCTCCAAAGTAACCTCAAGAATTT,2140,2490,
CCTGAAGCTCATGCGGAAAACCCACAAAGGGGTGCC,932,828,
AAGTTCTTCCGGGTCTGCAGTCTGTGGTGTGTTTGC,810,1710,422
GGTGGCAACATCCTGGGGAGGGGAACCCACAGGGGA,835,1100,452
CTGTTTCCGAGTAAAGTAGGGTGTGTGGGTCACATG,872,929,
ATCTTGGCCCATATCCTGTGGTGTTCTGCTAGAGGT,791,1290,843
AGGGCATAAACAGGATGTGGTGTTGGATGAAACCTT,750,1360,7490
TCTGGGGGAGGGGAAGGATGTGGTTTGCAGAGCGGA,1020,1470,5630

Sequence,RUNX1 binding intensity [1],RUNX1 binding intensity [2],ETS1 binding intensity [3]
CAAGGTTCCTCCGCTTCCTGCCCGCAGGCCGAACCT,840,1830,1600
TGGCTTGTTTCCGGTTCCTCTGTGGCGCCGTTCTCG,938,2890,2820
GTTGGTCGCGCGCCTTCCTGCGGCTAAGATGGCGAC,749,923,
TCCTGCCCTCCCATCCTGTGGTCAGAGGCCAGGGCT,854,1580,
AATCGCGCAGTTCCGCAGCTGCCGCCCCACAACCGT,863,960,
CCCACTGATAAGACAGGATGTGGTAAAGAAGCCAGC,776,6790,22800
TGCAAGAGGAAGCTGGGGTTTGTGGTTCATGTTTTG,874,1390,1000
ACGTCAGCATCCGCCGGGCTCGCGGTAAGGTGTGAG,736,1280,
CTACCCTCCCTCTTCCTGTGGTTTCTCAAACATGTC,2470,5090,937
TACTTCTTCCTGGCAGAGACCGGGAGTGCGGTCCGC,745,920,588
CATTCAGTAAAAGGATGTGGTTTAGAACAGATGAAA,958,2150,
TCTGTGACTACGCGGATGTTGTGGGCGGCTACATGC,749,869,
CCCTTCCTGTGAGGGAGGTTCCAGTTCCCACAGCGG,782,1670,
CAGTTTATCCTGTGAGAGCCTTGTGGTTCCTACTAA,773,859,
GGCGAGGCTGAGAGGAAACCACACTCTCACTGGGGT,933,921,
CCCCTTAGCACAGGATGTGGTCTTTGCATCTTCATT,1040,2960,7360
CCAGTGCAGAAACATCCCTCCTGCCGCAGCTTTGTC,1020,896,
CGGGGTTTCCTGGTGGCTGCGAGCGGTGGGGACGGC,728,1140,
GGGATCCTTCCGCTCCGGGTTAACCCCGACCGCGCC,795,1620,
CCACCATCTTTCCGGCTCCCTCGCGACCACCACGAC,1410,1970,
AGGCTTCCTGTTTTATCTCGTGTGTGTGGTGCACCA,970,2120,565
TTTCTTCTGATCTTCCTCCCCGCACGTCTGCACAGG,1220,1020,
TGATCAGCAAAAGGAAGTGGTTAACATGGCCCAGAA,825,1990,4770
CGGGCCGGATCGCCTTCGCCGCCGCCCGCCCGCAAA,979,866,
TCGTGAAAAAGGAAGTGGATAAAGTGGTTACGGCAA,792,1460,3260

Sequence,RUNX1 binding intensity [1],RUNX1 binding intensity [2],ETS1 binding intensity [3]
AAGACACCAACGCTCGGAAACCGCCAGACACCAACG,945,916,
AGACGGGACCGGAAGCCGGGCCGCAGGCGGCCGGGC,811,1240,6650
GGGCTATTGTTTCCTCCCCCATGTGACCACAGCCTC,994,1290,776
TCCCACATCCTGTGCTCGTGCAGTGGTTAGGCTCAA,793,2490,608
GCTTCTGAGGAAGTGCGTTTTGTGGGTAGGTGGAGT,792,878,1410
GTGGCTATGGGAAGTGGGGTGCGGTTTCTGCCGGGG,1340,1670,3070
AGCGTTGTCTTCCGGCCTCAACCACTCAGCGACCGG,751,1760,10600
GGCACCGGAAGTAGAGCTGCCCCTAGTTGCGGCAGT,767,1380,12800
AACCCACCGGATGGAAGCTGCCACTCAGCCGCAGGA,836,1030,1700
TTGTCGGGTATGGGATGTGGGCAGAGAGTATGATGG,866,797,835
CCTTGCTGCAGGATGCTCTAACCACAAGCCCAGGAG,2370,5330,2720
CCCACTCCACTTCCGCCACCGCCGCAGCCGCCGCTG,1980,5930,1420
GCCCTGACCCACATCCTGCCGCAGCCTGCTTGTCCT,1520,7030,1350
AAAACAAGGACTTCCGCCTCCCTGCGGTCCCTCCCC,894,1880,2730
CCTCCCTGAGGGGGAAGTGGTTTTTGAGTCTGAGTC,859,1020,1190
ACCTCTCTCACTTCCTACCAGAGAACCACAGCCAAG,1490,2150,404
AAATACCAGCCCACTTCCTGTGGCTTTGATCTGCAG,855,5090,3340
CTCTCCACCTCCTTCCGACCAGGACCGCACCCCCCC,1990,1650,939
TTGTCAGATGGCGAAGGAAACCGCGAAATTCGCCAT,1270,1050,1270
GGATGACATCCGGCACCAACTTAACCACTAATCTCA,947,2410,1690
CTTTCGGGGGCGGAAGTTGCGGTGCATTGTAGGTTC,955,2800,20000
TTACTGCCGGAACTTGGGACCTTTGTAACCACGTCT,768,875,586
CCATTCACGGGCTTCCGCGGTGTCCCCACCCCCTAA,1080,1160,760
AACACCTCACACTTCCTGCCCACAAGATAAGAGCCT,1660,3120,1910
CTCGCCCCATTTCCCGTAAATATCAGCCACAGACCA,1350,1900,464
